For 6 compounds, Potency and outcome results are on record in PubChem BioAssay (Tox21).

SMILES strings stand for the structures. Inconclusive results are not listed. Calls of active or inactive are those of the source. Unless noted, calls follow the shape of the full dose curve.

Assay [1] can be described thus: qHTS assay to identify small molecule agonists of the sonic hedgehog signaling (Shh) pathway (AID 1259368).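 Also: NIH/3T3-derived 3T3Gli1-Luc cells carrying a stable Gli1-driven firefly luciferase reporter; series mostly up to about 92 µM; nearly all actives have a fitted effect of over 15% in size.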 The gist of the method: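 Luminescent signal was taken as a measure of Gli1-controlled luciferase expression in stably transfected NIH/3T3-derived cells that had been treated for 24 hr with compounds delivered in DMSO.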
Assay [2] is described as follows: qHTS assay to identify small molecule antagonists of the sonic hedgehog signaling (Shh) pathway (AID 1259369). Also: nearly all actives have a fitted effect of over 45% in size. Also: potency is read from the fitted curve at half-maximal effect. The gist of the method:
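Screening used 3T3Gli1-Luc cells at 2,000 per well, compounds delivered in DMSO, and conditioned medium as agonist stimulus; plates incubated 24hr at 37 C and 5% CO2 before a 30min luciferase step.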
(qHTS replaces the single test concentration by a dilution series.)

For assay [3], the target named is Androgen receptor (Homo sapiens) (UniProt P10275). The experiment in a line: qHTS assay to identify small molecule agonists of the androgen receptor (AR) signaling pathway in the presence of an antagonist (AID 1259381). Also: nearly all actives have a fitted effect of over 15% in size. The gist of the method:
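Here, 15-concentration compound series were pin-transferred onto MDA-kb2 MMTV-luciferase cells already dosed with nilutamide (3.0uM final). After 16hr at 37C, ONE-Glo was added and luminescence read 30min later at room temperature.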

Assay [4] can be described thus: qHTS assay to identify small molecule antagonists of the estrogen receptor beta (ER-beta) signaling pathway - cell viability counter screen (AID 1259382; active = well fitted curve in the direction sought with a large enough effect in the repeat runs; an effect the other way counts as inactive or inconclusive; also: nearly all actives have a fitted effect of over 55% in size; also: potency is read from the fitted curve at half-maximal effect). The gist of the method:
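Tox21 10K library tested in qHTS format on ER-beta-bla HEK293T cells stimulated with 1nM E2; 16 hr treatment at 37C. Same-well CellTiter-Glo luminescence served as the cell viability measure.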

Assay [5] has as its target Estrogen receptor (Homo sapiens) (UniProt P03372). The experiment in a line: qHTS assay to identify small molecule agonists of the estrogen receptor alpha (ER-alpha) signaling pathway in the presence of an antagonist (AID 1259383). Also: top concentration of the series differs between compounds; nearly all actives have a fitted effect of over 15% in size. The gist of the method:
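In VM7Luc4E2 cells, 4,000 per well, compounds at 15 concentrations were co-incubated 22hr at 37C with 10.0nM final ICI-182,780. Luminescence from the stably transfected 4×ERE-luciferase reporter was recorded 30min after ONE-Glo addition.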

Assay [6] in a line: qHTS assay to identify small molecule agonists or antagonists of the thyroid stimulating hormone receptor (TSHR) signaling pathway - wild type cell line counter screen (AID 1259384). The method in brief:
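Counter screen in untransfected Hek293: compounds (15-point titration, triplicate) plus phosphodiesterase inhibitor Ro20-1724 added after 18 h plating; 30 min RT. Intracellular cAMP via competitive d2/cryptate immunoassay, 1 h incubation.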

Assay [7] concerns the target Thyrotropin receptor (Homo sapiens) (UniProt P16473). The experiment in a line: qHTS assay to identify small molecule antagonists of the thyroid stimulating hormone receptor (TSHR) signaling pathway (AID 1259385). Also: nearly all actives have a fitted effect of over 20% in size. Also: potency is read from the fitted curve at half-maximal effect. The method in brief:
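Antagonist mode: compound-treated TSHR-expressing HEK293 cells were stimulated with 1.5 ng/mL TSH (final) in presence of Ro20-1724 for 30 min at RT. HTRF cAMP detection after 1 h; each compound tested at 15 concentrations, triplicate.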

In assay [8] the target is Progesterone receptor (Homo sapiens) (UniProt P06401). The experiment in a line: qHTS assay to identify small molecule agonists of the progesterone receptor (PR) signaling pathway (AID 1346784). Also: nearly all actives have a fitted effect of over 30% in size. The gist of the method:
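PR-UAS-bla HEK 293T cells (beta-lactamase reporter under UAS) in 2% charcoal-stripped FBS, dosed with 23 nL compound after 6 hr, incubated 16hr at 37C. LiveBLAzer B/G FRET substrate added, fluorescence read after 2 hours.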

Assay [9] is described as follows: qHTS assay to identify small molecule antagonists of the progesterone receptor (PR) signaling pathway - cell viability counter screen (AID 1346798; active = well fitted curve in the direction sought with a large enough effect in the repeat runs; an effect the other way counts as inactive or inconclusive; also: nearly all actives have a fitted effect of over 50% in size; also: potency is read from the fitted curve at half-maximal effect). The method in brief:
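PR-UAS-bla HEK293T cells, 3,000/well in 2% charcoal-stripped FBS medium, dosed with compounds plus R5020 agonist and incubated 16 h at 37C. Viability then measured in the same wells by CellTiter-Glo luminescence after 30 min at RT.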

Assay [10] can be described thus: qHTS assay to identify small molecule agonists of the progesterone receptor (PR) signaling pathway - cell viability counter screen (AID 1346799). Also: nearly all actives have a fitted effect of over 45% in size. Also: potency is read from the fitted curve at half-maximal effect. The gist of the method: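 Counter screen in the PR-UAS-bla HEK293T wells (2% charcoal-stripped FBS, 16 h compound exposure at 37 C) after the bla read. CellTiter-Glo added, 30 min at room temperature, luminescence read as cell viability.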

Assay [11] can be described thus: qHTS assay to identify small molecule agonists of the TGF-beta/Smad signaling pathway - cell viability counter screen (AID 1346829; active = well fitted curve in the direction sought with a large enough effect in the repeat runs; an effect the other way counts as inactive or inconclusive; also: top concentration of the series differs between compounds; nearly all actives have a fitted effect of over 45% in size). The gist of the method: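 Luminescence from CellTiter-Glo, read after a 30 min room-temperature incubation, gives cell viability of SBE-bla HEK 293T cells treated 5 hr with compounds at 37 C.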
Assay [12] is described as follows: qHTS assay to identify small molecule agonists of the TGF-beta/Smad signaling pathway (AID 1346859; active = well fitted activation curve with a large enough effect in the signal ratio in the repeat runs, not every such curve was filed as active; the % refers to the signal ratio; also: series mostly up to about 77 µM). The method in brief: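 SBE-bla HEK293T cells plated overnight, then compound exposure for 5 h at 37 C. Beta-lactamase reporter read with LiveBLAzer B/G FRET substrate after 2 h at room temperature, fluorescence at 405 nm excitation, 460/530 nm emission.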
Assay [13] deals with Thyrotropin-releasing hormone receptor (Homo sapiens) (UniProt P34981). The experiment in a line: qHTS assay to identify small molecule antagonists of the thyrotropin-releasing hormone receptor (TRHR) signaling pathway (AID 1346877; active = well fitted inhibition curve with a large enough effect in the repeat runs, not every such curve was filed as active; also: series mostly up to about 51 µM). The method in brief:
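In this cell-based calcium flux format, HEK293 cells expressing TRHR received test compound for 5 min before the agonist TRH (1 nM final). Dye loading lasted 2 h at 37 °C.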

In assay [14] the target is Estrogen receptor beta (Homo sapiens) (UniProt Q92731). The experiment in a line: qHTS assay to identify small molecule agonists of the estrogen receptor beta (ER-beta) signaling pathway (AID 1259377; active = well fitted activation curve with a large enough effect in the signal ratio in the repeat runs, not every such curve was filed as active; the % refers to the signal ratio). The method in brief:
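ER-beta-UAS-bla HEK293T cells in medium with 2% charcoal-stripped FBS were exposed to compounds for 16 h at 37C. Beta-lactamase reporter activity was read as fluorescence after 2 h with LiveBLAzer B/G FRET substrate at room temperature.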

Assay [15] has the same target. The experiment in a line: qHTS assay to identify small molecule antagonists of the estrogen receptor beta (ER-beta) signaling pathway (AID 1259378; active = well fitted inhibition curve with a large enough effect in the signal ratio in the repeat runs, not every such curve was filed as active; the % refers to the signal ratio). The gist of the method: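 Antagonist mode: compounds added to beta-lactamase reporter HEK293T ER-beta-UAS cells stimulated with E2 (1nM final), 16 hr at 37C. LiveBLAzer B/G FRET substrate, 2 hours room temperature, fluorescence read-out.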

A short description of assay [16]: qHTS assay to identify small molecule agonists of the androgen receptor (AR) signaling pathway in the presence of an antagonist - cell viability counter screen (AID 1259379; active = well fitted curve in the direction sought with a large enough effect in the repeat runs; an effect the other way counts as inactive or inconclusive;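 also: MDA-kb2 human breast cancer cells carrying an MMTV luciferase reporter; series mostly up to about 92 µM; nearly all actives have a fitted effect of over 25% in size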). The method in brief:
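In MDA-kb2 cells (human breast carcinoma, MMTV-luciferase), compounds at 15 concentrations plus 3.0uM nilutamide; 16 hr, 37C, 0% CO2; CellTiter-Fluor fluorescence read for viability.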

Assay [17] in a line: qHTS assay to identify small molecule agonists of the estrogen receptor beta (ER-beta) signaling pathway - cell viability counter screen (AID 1259380; active = well fitted curve in the direction sought with a large enough effect in the repeat runs; an effect the other way counts as inactive or inconclusive; also: nearly all actives have a fitted effect of over 30% in size). The gist of the method: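 Viability of ER-beta-UAS-bla HEK293T cells was determined by CellTiter-Glo luminescence following 16 hr treatment with test compounds at 37C.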
A short description of assay [18]: qHTS assay to identify small molecule agonists of the estrogen receptor alpha (ER-alpha) signaling pathway in the presence of an antagonist - cell viability counter screen (AID 1259386; active = well fitted curve in the direction sought with a large enough effect in the repeat runs; an effect the other way counts as inactive or inconclusive;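 also: series mostly up to about 92 µM; cells exposed to compounds for 22 h at 37 °C before the viability read; nearly all actives have a fitted effect of over 30% in size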). The method in brief:
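Fluorescent CellTiter-Fluor viability signal from VM7Luc4E2 cells, with the reagent added during the final hour of a 22hr compound exposure at 37C in the presence of 10.0nM ICI-182,780.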

The target in assay [19] is Progesterone receptor (Homo sapiens) (UniProt P06401). The experiment in a line: qHTS assay to identify small molecule antagonists of the progesterone receptor (PR) signaling pathway (AID 1346795; active = well fitted inhibition curve with a large enough effect in the signal ratio in the repeat runs, not every such curve was filed as active; the % refers to the signal ratio). The gist of the method: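 PR-UAS-bla HEK293T cells with beta-lactamase reporter under UAS control, in 2% charcoal-stripped FBS, treated with compounds plus 1 nM promegestone (R5020, final) for 16 hr at 37C. Read-out: FRET beta-lactamase substrate fluorescence after 2 hr at room temperature.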
Chain of Progesterone receptor (Homo sapiens) (P06401 whole entry, looked up): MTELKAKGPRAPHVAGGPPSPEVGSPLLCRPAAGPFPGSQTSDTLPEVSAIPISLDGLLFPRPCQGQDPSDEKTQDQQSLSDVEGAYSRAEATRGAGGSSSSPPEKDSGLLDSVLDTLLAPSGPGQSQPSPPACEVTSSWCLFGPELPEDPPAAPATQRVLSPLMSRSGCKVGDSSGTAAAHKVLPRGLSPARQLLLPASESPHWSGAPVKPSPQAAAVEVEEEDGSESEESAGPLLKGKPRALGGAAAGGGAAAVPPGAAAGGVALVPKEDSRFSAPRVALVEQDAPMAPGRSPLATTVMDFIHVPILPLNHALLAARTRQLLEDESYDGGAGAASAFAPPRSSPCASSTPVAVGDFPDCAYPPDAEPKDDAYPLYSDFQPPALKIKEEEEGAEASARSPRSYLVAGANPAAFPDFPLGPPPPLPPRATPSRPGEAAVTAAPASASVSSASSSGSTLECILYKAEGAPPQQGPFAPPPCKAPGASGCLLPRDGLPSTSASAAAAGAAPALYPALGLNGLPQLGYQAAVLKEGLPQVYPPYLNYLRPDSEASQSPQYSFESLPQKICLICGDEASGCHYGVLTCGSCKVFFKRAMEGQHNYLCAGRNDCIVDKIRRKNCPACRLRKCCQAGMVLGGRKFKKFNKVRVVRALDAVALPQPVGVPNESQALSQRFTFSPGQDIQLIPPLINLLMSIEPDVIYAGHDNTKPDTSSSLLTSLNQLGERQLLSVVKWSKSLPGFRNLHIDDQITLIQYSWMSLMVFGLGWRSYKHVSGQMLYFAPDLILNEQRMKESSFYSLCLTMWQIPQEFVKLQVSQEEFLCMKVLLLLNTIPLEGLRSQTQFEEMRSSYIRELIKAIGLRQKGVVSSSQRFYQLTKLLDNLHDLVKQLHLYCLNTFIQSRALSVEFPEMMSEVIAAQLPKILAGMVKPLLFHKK

Assay [20] can be described thus: qHTS assay to identify small molecule antagonists of the TGF-beta/Smad signaling pathway - cell viability counter screen (AID 1346824; active = well fitted curve in the direction sought with a large enough effect in the repeat runs; an effect the other way counts as inactive or inconclusive; also: nearly all actives have a fitted effect of over 50% in size). The gist of the method: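 Cytotoxicity counter-screen run in the same wells as the beta-lactamase Smad reporter read: CellTiter-Glo luminescence after 30 min at room temperature. HEK 293T SBE-bla cells had 5 hr compound exposure at 37 C with TGF-beta1 (0.25 ng/mL stock).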

Chain of Thyrotropin receptor (Homo sapiens) (P16473 whole entry, looked up): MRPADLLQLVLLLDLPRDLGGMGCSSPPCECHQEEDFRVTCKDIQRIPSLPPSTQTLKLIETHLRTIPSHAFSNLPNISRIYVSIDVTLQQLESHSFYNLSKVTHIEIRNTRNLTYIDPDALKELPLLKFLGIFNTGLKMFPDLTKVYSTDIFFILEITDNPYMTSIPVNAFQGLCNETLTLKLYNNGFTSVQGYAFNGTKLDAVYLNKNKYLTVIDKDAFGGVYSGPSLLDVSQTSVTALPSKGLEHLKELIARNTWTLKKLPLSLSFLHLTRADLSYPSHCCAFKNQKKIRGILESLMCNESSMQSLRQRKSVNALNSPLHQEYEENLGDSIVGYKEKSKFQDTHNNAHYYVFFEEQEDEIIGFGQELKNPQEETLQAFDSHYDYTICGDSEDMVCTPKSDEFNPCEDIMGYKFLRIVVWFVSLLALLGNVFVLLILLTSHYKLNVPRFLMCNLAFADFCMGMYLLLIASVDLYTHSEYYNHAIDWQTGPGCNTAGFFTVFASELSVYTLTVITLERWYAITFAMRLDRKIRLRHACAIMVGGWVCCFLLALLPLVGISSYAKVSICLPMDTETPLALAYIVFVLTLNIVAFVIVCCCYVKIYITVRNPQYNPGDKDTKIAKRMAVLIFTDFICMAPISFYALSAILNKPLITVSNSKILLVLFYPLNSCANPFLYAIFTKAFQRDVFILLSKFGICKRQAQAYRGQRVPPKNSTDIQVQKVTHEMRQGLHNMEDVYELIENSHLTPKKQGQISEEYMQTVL
Chain of Estrogen receptor beta (Homo sapiens) (Q92731 whole entry, looked up): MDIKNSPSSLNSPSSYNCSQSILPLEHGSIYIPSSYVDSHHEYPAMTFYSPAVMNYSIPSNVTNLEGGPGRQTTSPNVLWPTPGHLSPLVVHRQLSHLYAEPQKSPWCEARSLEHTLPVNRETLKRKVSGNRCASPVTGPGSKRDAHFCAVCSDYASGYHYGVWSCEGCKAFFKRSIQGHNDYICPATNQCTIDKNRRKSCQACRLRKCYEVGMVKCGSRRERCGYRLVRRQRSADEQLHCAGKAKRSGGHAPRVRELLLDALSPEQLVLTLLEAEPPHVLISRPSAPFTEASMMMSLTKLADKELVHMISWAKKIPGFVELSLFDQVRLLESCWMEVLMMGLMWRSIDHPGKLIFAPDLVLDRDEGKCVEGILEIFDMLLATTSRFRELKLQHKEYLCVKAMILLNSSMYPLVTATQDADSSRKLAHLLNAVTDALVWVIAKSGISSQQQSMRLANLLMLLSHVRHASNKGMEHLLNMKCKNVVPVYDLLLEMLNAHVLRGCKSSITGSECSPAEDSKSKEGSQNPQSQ
Chain of Thyrotropin-releasing hormone receptor (Homo sapiens) (P34981 whole entry, looked up): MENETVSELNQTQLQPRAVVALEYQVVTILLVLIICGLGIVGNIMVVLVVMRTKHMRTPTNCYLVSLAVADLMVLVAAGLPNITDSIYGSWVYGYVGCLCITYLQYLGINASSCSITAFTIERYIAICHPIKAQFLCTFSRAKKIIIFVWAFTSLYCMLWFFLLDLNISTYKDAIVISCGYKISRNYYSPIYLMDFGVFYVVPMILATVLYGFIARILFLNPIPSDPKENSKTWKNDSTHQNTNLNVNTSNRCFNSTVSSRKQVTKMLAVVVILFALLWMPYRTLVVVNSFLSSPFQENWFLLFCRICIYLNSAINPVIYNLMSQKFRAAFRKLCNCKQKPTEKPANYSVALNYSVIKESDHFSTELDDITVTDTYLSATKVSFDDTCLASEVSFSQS
Chain of Estrogen receptor (Homo sapiens) (P03372 whole entry, looked up): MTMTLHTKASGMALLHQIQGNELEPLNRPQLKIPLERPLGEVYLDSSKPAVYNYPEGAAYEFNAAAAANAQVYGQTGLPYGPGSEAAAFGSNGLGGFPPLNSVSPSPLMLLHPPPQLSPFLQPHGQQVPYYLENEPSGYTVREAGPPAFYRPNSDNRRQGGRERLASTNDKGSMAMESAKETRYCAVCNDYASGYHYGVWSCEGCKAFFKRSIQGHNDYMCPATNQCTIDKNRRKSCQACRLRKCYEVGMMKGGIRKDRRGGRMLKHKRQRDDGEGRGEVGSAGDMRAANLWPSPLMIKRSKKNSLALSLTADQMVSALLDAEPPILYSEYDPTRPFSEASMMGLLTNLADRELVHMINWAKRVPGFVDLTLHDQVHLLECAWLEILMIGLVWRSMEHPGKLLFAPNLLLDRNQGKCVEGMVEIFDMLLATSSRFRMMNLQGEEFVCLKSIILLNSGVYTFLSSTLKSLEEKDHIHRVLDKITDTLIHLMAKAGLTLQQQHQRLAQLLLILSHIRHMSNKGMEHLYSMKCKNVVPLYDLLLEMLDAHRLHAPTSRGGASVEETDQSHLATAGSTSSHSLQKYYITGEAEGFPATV
Chain of Androgen receptor (Homo sapiens) (P10275 whole entry, looked up): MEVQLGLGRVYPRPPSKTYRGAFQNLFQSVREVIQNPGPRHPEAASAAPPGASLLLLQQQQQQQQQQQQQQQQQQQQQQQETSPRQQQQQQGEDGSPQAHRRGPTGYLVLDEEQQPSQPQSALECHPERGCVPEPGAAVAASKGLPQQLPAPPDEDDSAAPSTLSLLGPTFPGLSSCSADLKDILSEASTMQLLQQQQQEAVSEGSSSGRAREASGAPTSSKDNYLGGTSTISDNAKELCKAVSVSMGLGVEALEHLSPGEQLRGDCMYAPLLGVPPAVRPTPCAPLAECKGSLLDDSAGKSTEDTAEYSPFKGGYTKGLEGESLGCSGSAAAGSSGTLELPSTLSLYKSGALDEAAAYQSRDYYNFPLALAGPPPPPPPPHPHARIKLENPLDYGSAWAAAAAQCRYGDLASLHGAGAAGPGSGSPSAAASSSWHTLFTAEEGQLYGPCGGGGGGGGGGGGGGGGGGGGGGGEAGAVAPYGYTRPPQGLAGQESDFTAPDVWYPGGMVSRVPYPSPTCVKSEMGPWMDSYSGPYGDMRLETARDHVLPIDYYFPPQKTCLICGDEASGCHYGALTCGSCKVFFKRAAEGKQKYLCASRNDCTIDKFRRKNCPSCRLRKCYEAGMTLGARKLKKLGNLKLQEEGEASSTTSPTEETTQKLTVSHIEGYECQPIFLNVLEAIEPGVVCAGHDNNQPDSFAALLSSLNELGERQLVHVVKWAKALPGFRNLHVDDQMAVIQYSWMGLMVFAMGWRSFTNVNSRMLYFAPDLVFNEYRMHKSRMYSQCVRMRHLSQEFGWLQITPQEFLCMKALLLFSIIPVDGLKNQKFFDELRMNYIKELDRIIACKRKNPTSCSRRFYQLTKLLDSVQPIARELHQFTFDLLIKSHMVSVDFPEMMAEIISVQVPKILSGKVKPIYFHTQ

As to `Nc1ccc(Cl)cc1[N+](=O)[O-]`, the Potency result in assay [1], in [2], in assay [3], in assay [4], in assay [5] and in [7] was “inactive” throughout. The Potency entry in [8], in assay [9] and in assay [10] was “inactive” each time. The call in [6], in [11], in assay [12] and in assay [13] was inactive.

On to `Cc1cc(O)c(C(C)C)cc1Cl`, for which the Potency entry in assay [1], in [14], in assay [15], in assay [16], in [17] and in assay [4] was “inactive” each time. The Potency entry in assay [5], in assay [7], in assay [18], in [8], in assay [19] and in [9] was “inactive” throughout. Further, the Potency entry in assay [10] was “inactive”. Moreover, the result in [6], in assay [20], in assay [11], in assay [12] and in assay [13] was inactive.

On to `CC(COc1ccc(C(C)(C)C)cc1)OS(=O)OCCCl` (configuration not stated), for which the Potency entry in assay [1], in assay [4], in [5], in assay [7] and in [18] was “inactive” in each case. The Potency in [2] is 1.94 µM (active). Moreover, the call in [6], in assay [20], in assay [11], in [12] and in assay [13] was inactive.

As to `CN1CCN(CCCN2c3ccccc3Sc3ccc(S(=O)(=O)N(C)C)cc32)CC1`, the Potency entry in [1], in [16], in [18] and in [8] was “inactive” throughout. For the same compound, the Potency was 13.3 µM (active) in assay [2]; 23.7 µM (active) in [4]; 29.8 µM (active) in assay [7]; 13.3 µM (active) in [9]; 6.68 µM (active) in [10]. Besides, the result in assay [6], in [11], in assay [12] and in assay [13] was inactive.

`CO[Si](C)(OC)OC`: the Potency entry in assay [1], in [14], in assay [15], in [16], in assay [4] and in assay [5] was “inactive” each time. Further, the Potency entry in [7], in assay [18], in assay [8], in assay [19], in assay [9] and in assay [10] was “inactive” in each case. Moreover, the compound was called inactive in assay [6], in [20], in assay [11], in [12] and in assay [13].

On to `C=CC(=O)NCOCC(C)C`, for which the Potency result in assay [1], in [15], in [16], in assay [4], in assay [7] and in assay [18] was “inactive” throughout. Also, the Potency entry in assay [8], in [19], in assay [9] and in assay [10] was “inactive” each time. Also, the compound was called inactive in assay [6], in [20], in assay [11], in assay [12] and in assay [13].
